# Inconclusive results are not listed. Active and inactive are the calls of the source. How the source made its calls, unless noted: active means hit-call score of the fitted dose curve at least 0.9, where 1 is the maximum; inactive means score below 0.9.
# Key:
# [1] = CCTE_Shafer_MEA_acute_per_burst_spike_number_mean: CCTE's Neural Acute Assay for Average Number of Spikes Per Burst, Shafer Lab (AID 2284015);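 further: hits are decreases in mean spikes per burst versus baseline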
# Summary of the method: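 Rat primary cortical neurons on 48-well MEAs (DIV 13 or 15) were treated with 0.03-40 uM compound at 37 C. Mean spikes per burst over 40 min were recorded before and after exposure and expressed as percent change from baseline, relative to DMSO.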
# [2] = CCTE_Shafer_MEA_acute_interburst_interval_mean: CCTE's Neural Acute Assay for Mean Interburst Interval, Shafer Lab (AID 2284016);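 further: percent change of mean interburst interval versus each well's own pre-dose baseline; curves fitted for decrease in interburst interval relative to DMSO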
# Summary of the method: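 Rat primary cortical neurons on 48-well MEAs at DIV 13 or 15 were exposed acutely to 0.03-40 uM. Spikes detected at 8x rms noise, 37 C. Mean interburst interval from 40 min recordings expressed as percent change from 40 min pre-treatment baseline.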
# [3] = CCTE_Shafer_MEA_acute_burst_percentage_mean: CCTE's Neural Acute Assay for Percentage of Spikes in a Burst, Shafer Lab (AID 2284017);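 on AC50: curve fitted for loss of signal so potency reflects decreased burst percentage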
# Summary of the method: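 Primary rat cortical neurons on 48-well MEA plates, treated on DIV 13 or 15 at 0.03-40 uM. Spikes detected at 8x rms noise at 37C; percent change from 40-min baseline to 40-min post-dose recording, fitted versus DMSO.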
# [4] = CCTE_Shafer_MEA_acute_burst_percentage_std: CCTE's Neural Acute Assay for Standard Deviation of Burst Percentage, Shafer Lab (AID 2284018);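 further: fitted in the negative direction so actives lower burst percentage SD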
# Summary of the method: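 Value is percent change from baseline in the across-electrode SD of spikes-in-bursts percentage, wells with >/= 10 active electrodes. Acute 40-min exposure to 0.03-40 uM on DIV 13 or 15 rat cortical cultures, recorded at 37 C after 40-min baseline.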
# [5] = CCTE_Shafer_MEA_acute_per_network_burst_spike_number_mean: CCTE's Neural Acute Assay for Average Number of Spikes in a Network Burst, Shafer Lab (AID 2284019)
# Summary of the method: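 Percent change from baseline in mean spikes per network burst, spikes detected at 8x rms noise. Each compound at 0.03-40 uM in at least three wells of rat cortical cultures, recorded 40 min before and 40 min during exposure.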
# [6] = CCTE_Shafer_MEA_acute_per_network_burst_spike_number_std: CCTE's Neural Acute Assay for Standard Deviation of Number of Spikes in a Network Burst, Shafer Lab (AID 2284020);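 further: fitted for decrease in spike-number SD versus DMSO so actives lower it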
# Summary of the method: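 Endpoint: percent change from 40 min baseline in standard deviation of spikes per network burst, after 40 min compound exposure (0.03-40 uM, 37 C). Cortical rat neurons on MEA at DIV 13 or 15; spikes detected at 8x rms noise, 300-5000 Hz band-pass.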
# [7] = CCTE_Shafer_MEA_acute_network_burst_percentage: CCTE's Neural Acute Assay for Percentage of Network Bursts, Shafer Lab (AID 2284022);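 further: curves fitted for loss so actives lower network burst percentage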
# Summary of the method: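 On DIV 13 or 15, at least three wells of rat cortical neurons per compound are dosed at 0.03-40 uM. Spontaneous firing is detected at 8x rms noise for 40 min before and after dosing at 37 C. The percent change in network-burst spike share is reported.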
# [8] = CCTE_Shafer_MEA_acute_cross_correlation_HWHM: CCTE's Neural Acute Assay for Cross Correlation at Half Width at Half Maximum, Shafer Lab (AID 2284026);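 further: percent change per well from pre-dose baseline in spike cross-correlogram half width; hits are a decrease in cross-correlogram half width relative to DMSO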;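 on outcome: spontaneous network firing of rat primary cortical neurons on multiwell microelectrode arrays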
# Summary of the method: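 Percent change in cross-correlogram half width at half maximum, narrower meaning more synchrony, was derived per well from paired 40-min recordings before and during exposure to 0.03-40 uM compound in rat cortical cultures at 37 C.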
# [9] = CCTE_Shafer_MEA_acute_synchrony_index: CCTE's Neural Acute Assay for Synchrony, Shafer Lab (AID 2284027);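 further: network synchrony index of spontaneous spiking in primary rat cortical neurons on MEAs; fitted for loss of signal so actives lower synchrony relative to DMSO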
# Summary of the method: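 Acute exposure of rat primary cortical neurons (DIV 13 or 15) at 0.03-40 uM. Synchrony index, 40 min before vs after, as % change relative to DMSO control.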
# [10] = CCTE_Shafer_MEA_dev_firing_rate_mean: CCTE's Neural Network Formation Assay for Mean Firing Rate, Shafer Lab (AID 2284031)
# Summary of the method: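 Extracellular spike frequency, AUC over DIV 5–12 recordings, in rat cortical neuron MEA cultures dosed from plating; loss direction vs DMSO.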
# [11] = CCTE_Shafer_MEA_dev_per_burst_spike_percent: CCTE's Neural Network Formation Assay for Percent of Spikes in a Burst, Shafer Lab (AID 2284032)
# Summary of the method: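 Value is trapezoidal AUC over recordings on days 5, 7, 9 and 12 of the well-mean fraction of spikes falling in single-electrode bursts; rat cortical cultures exposed continuously from plating, treatment renewed DIV 5 and 9, fitted downward against DMSO.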
# [12] = biological target: Estrogen receptor (Homo sapiens) (UniProt P03372); test: CCTE_Deisenroth_AIME_384WELL_LUC_Inactive: CCTE's 384-well Estrogen Receptor Transactivation Assay without AIME metabolic competence (ERTA luciferase; metabolism negative), Deisenroth Lab (AID 2284038; active means hit-call score of the fitted dose curve at least 0.9, where 1 is the maximum;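 further: VM7Luc4E2 breast cells given medium preincubated 2 h with S9-free microspheres; hits raise estrogen receptor luciferase signal so potencies reflect agonists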)
# Summary of the method: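 Metabolism-negative mode: AIME lids stamped in alginate-water, no hepatic S9. 2 h chemical incubation → medium onto VM7Luc4E2 ERTA, 24 h. Readout luciferase luminescence; gain-of-signal fit vs 17beta-estradiol. Conc. 0.002 - 200 uM.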
# [13] = CCTE_Deisenroth_AIME_384WELL_CTox_Inactive: Cytotoxicity Assessment (CTOX) in CCTE's 384-well Estrogen Receptor Transactivation Assay without AIME metabolic competence (metabolism negative), Deisenroth Lab (AID 2284039; active means hit-call score of the fitted dose curve at least 0.9, where 1 is the maximum;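 further: cell viability via live-cell protease substrate cleaved to fluorescent probe; cells exposed 24 h to medium preincubated 2 h with alginate-water beads without S9; loss of fluorescence signal means loss of viability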)
# Summary of the method: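 VM7Luc4E2 cells, metabolism-negative arm: test chemicals (0.002–200 uM, 10 points) pre-incubated 2 h with alginate-water microspheres, then medium transferred to cells for 24 h. Viability read as protease-substrate cleavage to fluorescent probe; loss-of-signal, bidirectional fitting.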
# [14] = CCTE_Shafer_MEA_dev_active_electrodes_number: CCTE's Neural Network Formation Assay for Number of Active Electrodes, Shafer Lab (AID 2284040; active means hit-call score of the fitted dose curve at least 0.9, where 1 is the maximum)
# Summary of the method: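 Developing rat cortical networks on MEAs, exposed DIV 0–12. Value is the AUC of active-electrode counts (≥5 spikes/min) from days 5, 7, 9, 12, relative to DMSO.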
# [15] = biological target: Estrogen receptor (Homo sapiens) (UniProt P03372); test: CCTE_Deisenroth_AIME_384WELL_LUC_Shift: CCTE's 384-well Estrogen Receptor Transactivation Assay with AIME metabolic competence data shift (ERTA luciferase; difference in metabolism positive and negative), Deisenroth Lab (AID 2284041);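 further: shift is response with S9 minus without S9 so positive means metabolism raised ER signal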
# Summary of the method: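 Test chemicals (0.002–200 uM, 10-point) were pre-incubated 2 h with alginate microspheres containing phenobarbital/beta-naphthoflavone-induced male Sprague Dawley rat liver S9 or water, then medium was transferred to VM7Luc4E2 cells for 24 h luciferase readout; shift = S9-positive minus S9-negative normalized response.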
# [16] = CCTE_Deisenroth_AIME_384WELL_CTox_Active: Cytotoxicity Assessment (CTOX) in CCTE's 384-well Estrogen Receptor Transactivation Assay with AIME metabolic competence (metabolism positive), Deisenroth Lab (AID 2284037; active means hit-call score of the fitted dose curve at least 0.9, where 1 is the maximum;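 further: chemicals first conditioned 2 h by alginate-bound induced rat liver S9 before cells; activity means signal loss indicating cell death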)
# Summary of the method: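 Cytotoxicity in VM7Luc4E2 breast cells, 24 hour, measured as protease-substrate fluorescence loss, after 2-hour metabolic conditioning with induced rat hepatic S9 in alginate microspheres. Concentrations 0.002 - 200 uM, 10 points, bidirectional fitting.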
# Sequence of Estrogen receptor (Homo sapiens) (P03372 whole entry, looked up): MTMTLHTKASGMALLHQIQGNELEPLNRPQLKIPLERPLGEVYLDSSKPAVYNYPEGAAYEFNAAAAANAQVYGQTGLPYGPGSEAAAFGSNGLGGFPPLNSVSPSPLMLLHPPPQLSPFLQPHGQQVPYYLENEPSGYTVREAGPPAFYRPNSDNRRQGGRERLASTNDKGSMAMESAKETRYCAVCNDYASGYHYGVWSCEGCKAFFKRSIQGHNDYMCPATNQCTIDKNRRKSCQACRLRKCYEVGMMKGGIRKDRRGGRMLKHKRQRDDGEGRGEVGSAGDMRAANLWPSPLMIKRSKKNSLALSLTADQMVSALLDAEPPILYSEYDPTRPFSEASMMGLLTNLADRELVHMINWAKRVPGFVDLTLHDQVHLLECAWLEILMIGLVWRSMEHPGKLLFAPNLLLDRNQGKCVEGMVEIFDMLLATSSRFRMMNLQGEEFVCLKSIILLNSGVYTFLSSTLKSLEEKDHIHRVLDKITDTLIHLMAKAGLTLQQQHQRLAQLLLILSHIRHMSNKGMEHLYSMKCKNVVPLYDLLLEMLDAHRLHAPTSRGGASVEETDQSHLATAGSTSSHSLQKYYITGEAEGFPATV
smiles,measurement,setting,value
C[Si]1(C)O[Si](C)(C)O[Si](C)(C)O[Si](C)(C)O1,outcome,[1],inactive
same,outcome,[2],inactive
same,outcome,[3],inactive
same,outcome,[4],inactive
same,outcome,[5],inactive
same,outcome,[6],inactive
same,outcome,[7],inactive
same,outcome,[8],inactive
same,outcome,[9],inactive
same,outcome,[10],inactive
same,outcome,[11],inactive
same,outcome,[12],inactive
same,outcome,[13],inactive
same,outcome,[14],inactive
same,outcome,[15],inactive
C=CCc1ccc(O)c(OC)c1,outcome,[1],inactive
same,outcome,[2],inactive
same,outcome,[3],inactive
same,outcome,[4],inactive
same,outcome,[5],inactive
same,outcome,[6],inactive
same,AC50,[7],31.1 µM (active)
same,outcome,[8],inactive
same,AC50,[9],20 µM (active)
same,outcome,[10],inactive
same,outcome,[11],inactive
same,outcome,[16],inactive
same,outcome,[12],inactive
same,outcome,[13],inactive
same,outcome,[14],inactive
same,outcome,[15],inactive
C=CCOC(=O)c1ccccc1C(=O)OCC=C,outcome,[1],inactive
same,outcome,[2],inactive
same,AC50,[3],20 µM (active)
same,AC50,[4],20 µM (active)
same,outcome,[5],inactive
same,outcome,[6],inactive
same,outcome,[7],inactive
same,outcome,[8],inactive
same,outcome,[9],inactive
NCC1(Cc2noc(=O)[nH]2)CCCCC1,outcome,[1],inactive
same,outcome,[2],inactive
same,outcome,[3],inactive
same,outcome,[4],inactive
same,outcome,[5],inactive
same,outcome,[6],inactive
same,outcome,[7],inactive
same,outcome,[8],inactive
same,outcome,[9],inactive
Nc1nc(N)c2nc(CNc3ccc(C(=O)N[C@@H](CCC(=O)O)C(=O)O)cc3)cnc2n1,outcome,[1],inactive
same,outcome,[2],inactive
same,outcome,[3],inactive
same,outcome,[4],inactive
same,outcome,[5],inactive
same,outcome,[6],inactive
same,outcome,[7],inactive
same,outcome,[8],inactive
same,outcome,[9],inactive
FC(F)(F)C(F)(F)C(F)(F)C(F)(F)C(F)(F)C(F)(F)CCI,outcome,[1],inactive
same,outcome,[2],inactive
same,outcome,[3],inactive
same,outcome,[4],inactive
same,outcome,[5],inactive
same,outcome,[6],inactive
same,outcome,[7],inactive
same,outcome,[8],inactive
same,outcome,[9],inactive
same,outcome,[10],inactive
same,outcome,[11],inactive
same,outcome,[14],inactive
COc1ccc(S(=O)(=O)N2C(=O)[C@@](c3ccccc3OC)(N3C[C@H](O)C[C@H]3C(=O)N(C)C)c3cc(Cl)ccc32)c(OC)c1,outcome,[1],inactive
same,outcome,[2],inactive
same,outcome,[3],inactive
same,outcome,[4],inactive
same,outcome,[5],inactive
same,outcome,[6],inactive
same,outcome,[7],inactive
same,outcome,[8],inactive
same,outcome,[9],inactive
CN[C@H]1CC[C@@H](c2ccc(Cl)c(Cl)c2)c2ccc(S(N)(=O)=O)cc21,AC50,[1],20 µM (active)
same,outcome,[2],inactive
same,AC50,[3],31.6 µM (active)
same,outcome,[4],inactive
same,outcome,[5],inactive
same,AC50,[6],20 µM (active)
same,AC50,[7],31 µM (active)
same,outcome,[8],inactive
same,AC50,[9],32 µM (active)
Cc1ccc(C(C)C)c(O)c1,outcome,[1],inactive
same,outcome,[2],inactive
same,AC50,[3],20 µM (active)
same,outcome,[4],inactive
same,outcome,[5],inactive
same,outcome,[6],inactive
same,outcome,[7],inactive
same,outcome,[8],inactive
same,outcome,[9],inactive
same,outcome,[12],inactive
same,outcome,[15],inactive
CCCCCCCCCCO,outcome,[1],inactive
same,outcome,[2],inactive
same,AC50,[3],10.3 µM (active)
same,outcome,[4],inactive
same,outcome,[5],inactive
same,outcome,[6],inactive
same,outcome,[7],inactive
same,AC50,[8],20 µM (active)
same,AC50,[9],20 µM (active)
same,outcome,[16],inactive
same,outcome,[12],inactive
same,outcome,[15],inactive
CCCCCCCCCCCCCCCCCC(=O)O,outcome,[1],inactive
same,outcome,[2],inactive
same,outcome,[3],inactive
same,outcome,[4],inactive
same,outcome,[5],inactive
same,outcome,[6],inactive
same,outcome,[7],inactive
same,outcome,[8],inactive
same,outcome,[9],inactive
same,outcome,[16],inactive
same,outcome,[12],inactive
same,outcome,[13],inactive
same,outcome,[15],inactive
Cc1ccc2ncccc2c1,outcome,[1],inactive
same,outcome,[2],inactive
same,outcome,[3],inactive
same,outcome,[4],inactive
same,outcome,[5],inactive
same,outcome,[6],inactive
same,outcome,[7],inactive
same,outcome,[8],inactive
same,outcome,[9],inactive
same,outcome,[16],inactive
same,outcome,[12],inactive
same,outcome,[15],inactive
c1cc(-c2ccncc2)ccn1,outcome,[1],inactive
same,outcome,[2],inactive
same,outcome,[3],inactive
same,outcome,[4],inactive
same,outcome,[5],inactive
same,outcome,[6],inactive
same,outcome,[7],inactive
same,outcome,[8],inactive
same,outcome,[9],inactive
CC(=O)Oc1ccccc1C(=O)O,outcome,[1],inactive
same,outcome,[2],inactive
same,outcome,[3],inactive
same,outcome,[4],inactive
same,outcome,[5],inactive
same,outcome,[6],inactive
same,outcome,[7],inactive
same,outcome,[8],inactive
same,outcome,[9],inactive
same,outcome,[10],inactive
same,outcome,[11],inactive
same,outcome,[12],inactive
same,outcome,[14],inactive
same,outcome,[15],inactive
CC(=O)C(C)=CC1C(C)=CCCC1(C)C (stereo not drawn),outcome,[1],inactive
same,outcome,[2],inactive
same,AC50,[3],20 µM (active)
same,outcome,[4],inactive
same,outcome,[5],inactive
same,outcome,[6],inactive
same,outcome,[7],inactive
same,outcome,[8],inactive
same,AC50,[9],20 µM (active)
Nc1ccc2c(c1)C(=O)c1ccccc1C2=O,outcome,[1],inactive
same,outcome,[2],inactive
same,outcome,[3],inactive
same,outcome,[4],inactive
same,outcome,[5],inactive
same,outcome,[6],inactive
same,outcome,[7],inactive
same,outcome,[8],inactive
same,outcome,[9],inactive
same,outcome,[16],inactive
same,AC50,[12],11.2 µM (active)
same,AC50,[15],3.51 µM (active)
CN1CCCC1=O,outcome,[1],inactive
same,outcome,[2],inactive
same,outcome,[3],inactive
same,outcome,[4],inactive
same,outcome,[5],inactive
same,outcome,[6],inactive
same,outcome,[7],inactive
same,outcome,[8],inactive
same,outcome,[9],inactive
same,outcome,[16],inactive
same,outcome,[12],inactive
same,outcome,[13],inactive
same,outcome,[15],inactive

# Source: PubChem BioAssay (EPA / NIEHS)
